Source: PubChem BioAssay AID1159580 (chemical genetic matrix, 2015)
Out of some 5,500 compounds screened, about 2,000 (36%) were called active. Inconclusive results (about 18%) are left out. Cut-off read from the data, not from the text of the source: active = normalized growth mostly below about 0.91 (no sharp cut-off); inconclusive = no clear call, values can overlap the other calls; inactive = mostly above about 0.92. The list shows a part of the results.

Test: chemical genetic growth profiling, strain panel (AID 1159580);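 note: tested at 20 µM; growth read once vehicle control cultures reached saturation at 30 °C; 1 = growth at the plate median or of vehicle wells; lower values mean less growth of the strain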
Details: S. cerevisiae deletion strains, growth OD
[1] = locus YAR019C, strain CDC15, hits give low values
[2] = locus YBL105C, strain PKC1, hits give low values
[3] = locus YBR135W, strain CKS1, hits give low values
[4] = locus YBR136W, strain MEC1, hits give low values
[5] = locus YBR160W, strain CDC28, hits give low values
[6] = locus YDL017W, strain CDC7, hits give low values
[7] = locus YDL028C, strain MPS1, hits give low values
[8] = locus YDL101C, strain DUN1, hits give low values
[9] = locus YDL108W, strain KIN28, hits give low values
[10] = locus YDL132W, strain cdc53, hits give low values
[11] = locus YDL214C, strain PRR2, hits give low values
[12] = locus YDR052C, strain DBF4, hits give low values
[13] = locus YDR054C, strain cdc34, hits give low values
[14] = locus YDR226W, strain ADK1, hits give low values
[15] = locus YDR477W, strain SNF1, hits give low values
[16] = locus YER123W, strain YCK3, hits give low values
[17] = locus YER133W, strain GLC7, hits give low values
[18] = locus YFL009W, strain cdc4, hits give low values
[19] = locus YFL029C, strain CAK1, hits give low values
[20] = locus YFR003C, strain YPI1, hits give low values
[21] = locus YFR019W, strain FAB1, hits give low values
[22] = locus YFR028C, strain CDC14, hits give low values
[23] = locus YGR040W, strain KSS1, hits give low values
[24] = locus YGR052W, strain FMP48, hits give low values
[25] = locus YGR092W, strain DBF2, hits give low values
[26] = locus YHR030C, strain SLT2, hits give low values
[27] = locus YHR079C, strain IRE1, hits give low values
[28] = locus YHR082C, strain KSP1, hits give low values
[29] = locus YHR205W, strain SCH9, hits give low values
[30] = locus YIL147C, strain SLN1, hits give low values
[31] = locus YJL095W, strain BCK1, hits give low values
[32] = locus YJL128C, strain PBS2, hits give low values
[33] = locus YJL157C, strain FAR1, hits give low values
[34] = locus YJR016C, strain ILV3, hits give low values
[35] = locus YJR066W, strain TOR1 (second series), hits give low values
[36] = locus YJR066W, strain TOR1, hits give low values
[37] = locus YKL048C, strain ELM1, hits give low values
[38] = locus YKL067W, strain YNK1, hits give low values
[39] = locus YKL101W, strain HSL1, hits give low values
[40] = locus YKL193C, strain SDS22, hits give low values
[41] = locus YKL203C, strain TOR2, hits give low values
[42] = locus YLR113W, strain HOG1, hits give low values
[43] = locus YLR133W, strain CKI1, hits give low values
[44] = locus YLR403W, strain SFP1, hits give low values
[45] = locus YML070W, strain DAK1, hits give low values
[46] = locus YMR001C, strain CDC5, hits give low values
[47] = locus YMR205C, strain PFK2 (second series), hits give low values
[48] = locus YMR277W, strain FCP1, hits give low values
[49] = locus YNL006W, strain LST8, hits give low values
[50] = locus YNL020C, strain ARK1, hits give low values
[51] = locus YNL161W, strain CBK1, hits give low values
[52] = locus YNL183C, strain NPR1, hits give low values
[53] = locus YNL207W, strain RIO2, hits give low values
[54] = locus YNL222W, strain SSU72, hits give low values
[55] = locus YNL307C, strain MCK1 (second series), hits give low values
[56] = locus YOL078W, strain AVO1, hits give low values
[57] = locus YOL136C, strain PFK27, hits give low values
[58] = locus YOR061W, strain CKA2, hits give low values
[59] = locus YOR119C, strain RIO1, hits give low values
[60] = locus YOR231W, strain MKK1, hits give low values
[61] = locus YOR329C, strain SCD5, hits give low values
[62] = locus YPL031C, strain PHO85, hits give low values
[63] = locus YPL153C, strain RAD53, hits give low values
[64] = locus YPL204W, strain HRR25, hits give low values
[65] = locus YPL209C, strain IPL1, hits give low values
[66] = locus YPL256C, strain CLN2, hits give low values
[67] = locus YPR025C, strain CCL1, hits give low values
[68] = locus YPR106W, strain ISR1, hits give low values
[69] = locus YPR111W, strain DBF20, hits give low values
[70] = strain NNK1, hits give low values
[71] = strain TSCII, hits give low values

Measured: normalized growth

Cc1csc2ncnc(N3CCN(C(=S)Nc4ccc(C(F)(F)F)cc4)CC3)c12
inactive: [1] 0.995 | [2] 0.987 | [3] 0.985 | [4] 1 | [5] 0.998 | [6] 1 | [7] 0.996 | [8] 0.985 | [9] 0.993 | [10] 0.996 | [11] 0.945 | [12] 1 | [13] 0.965 | [14] 0.994 | [15] 0.999 | [16] 0.926 | [17] 0.964 | [18] 0.99 | [19] 0.983 | [20] 0.996 | [21] 0.958 | [22] 0.993 | [23] 0.978 | [24] 0.999 | [25] 0.922 | [26] 0.919 | [27] 0.982 | [28] 1.02 | [29] 0.908 | [30] 1.01 | [31] 0.938 | [32] 0.92 | [33] 0.942 | [34] 0.995 | [35] 0.908 | [36] 1.02 | [37] 0.979 | [38] 0.968 | [39] 0.959 | [40] 0.996 | [41] 1.01 | [43] 0.95 | [44] 0.955 | [45] 0.94 | [46] 0.999 | [47] 0.954 | [48] 0.986 | [49] 0.989 | [50] 0.949 | [51] 0.997 | [52] 0.987 | [53] 0.991 | [54] 0.986 | [55] 0.958 | [56] 0.989 | [57] 0.933 | [58] 0.94 | [59] 1.01 | [60] 0.909 | [61] 0.998 | [62] 0.982 | [63] 0.932 | [64] 0.963 | [65] 0.977 | [66] 0.91 | [67] 0.984 | [68] 0.979 | [69] 0.978 | [70] 0.988 | [71] 1
active: [42] 0.816

Cc1csc2ncnc(N3CCN(C(=O)Nc4ccc(SC(F)(F)F)cc4)CC3)c12
inactive: [1] 1.01 | [2] 0.991 | [3] 0.999 | [4] 1 | [5] 0.979 | [6] 0.982 | [7] 0.994 | [8] 1 | [9] 0.995 | [10] 1 | [11] 0.908 | [12] 0.988 | [13] 0.993 | [14] 1 | [15] 0.937 | [16] 0.902 | [17] 0.912 | [18] 1.01 | [19] 1 | [20] 1.01 | [21] 0.918 | [22] 0.994 | [23] 0.925 | [24] 0.963 | [25] 0.867 | [27] 0.866 | [28] 0.947 | [29] 0.927 | [30] 0.987 | [31] 0.868 | [32] 0.972 | [33] 0.88 | [34] 0.994 | [35] 0.65 | [36] 0.915 | [37] 0.931 | [38] 0.915 | [39] 0.903 | [40] 1 | [41] 0.977 | [43] 0.909 | [44] 0.905 | [45] 0.886 | [46] 0.999 | [47] 0.903 | [48] 1 | [49] 0.997 | [50] 0.898 | [51] 1 | [52] 0.895 | [53] 0.987 | [54] 1 | [55] 0.866 | [56] 0.996 | [57] 0.869 | [58] 0.864 | [59] 0.967 | [60] 0.825 | [61] 1 | [62] 0.915 | [63] 0.914 | [64] 0.9 | [65] 1 | [67] 0.998 | [68] 0.988 | [69] 0.987 | [70] 0.993 | [71] 0.983
active: [26] 0.818 | [42] 0.806 | [66] 0.845

COc1ccccc1C1CCN(c2ncnc3scc(-c4ccccc4)c23)CC1
inactive: locus YAL013W, strain DEP1, hits give low values 1 | locus YBR229C, strain ROT2, hits give low values 1.01 | locus YCL061C, strain MRC1, hits give low values 1 | [8] 1.04 | locus YDL134C, strain PPH21, hits give low values 0.994 | locus YDR150W, strain NUM1, hits give low values 1.05 | locus YEL061C, strain CIN8, hits give low values 1 | locus YGR078C, strain PAC10, hits give low values 1.01 | locus YGR229C, strain SMI1, hits give low values 1.01 | [26] 1.03 | locus YHR087W, strain rtc3, hits give low values 0.976 | locus YJR043C, strain POL32, hits give low values 1.01 | locus YJR075W, strain HOC1, hits give low values 1.01 | locus YKL190W, strain CNB1, hits give low values 1 | locus YLR039C, strain RIC1, hits give low values 1.02 | locus YLR058C, strain SHM2 (second series), hits give low values 0.984 | locus YLR085C, strain ARP6, hits give low values 1.03 | locus YLR262C, strain YPT6, hits give low values 1.01 | locus YML094W, strain GIM5, hits give low values 0.992 | locus YMR219W, strain ESC1, hits give low values 0.996 | locus YMR263W, strain SAP30, hits give low values 1.02 | locus YNL128W, strain TEP1, hits give low values 1.02 | locus YNL153C, strain GIM3, hits give low values 1.01 | locus YNL298W, strain CLA4 (second series), hits give low values 0.994 | locus YNL322C, strain KRE1, hits give low values 0.992 | locus YNR030W, strain Alg12, hits give low values 1 | locus YPL055C, strain LGE1, hits give low values 0.987 | locus YPL241C, strain CIN2, hits give low values 1.04 | locus YPR135W, strain CTF4, hits give low values 1.02
